From PubChem BioAssay (Tox21)
Unmarked numbers belong to inactive results. Records with an inconclusive call do not appear. Where a call stands in place of a potency, no number is given. Calls of active or inactive are those of the source. Unless noted, calls come from the whole dose curve; as a rule, active = well fitted curve in the direction sought with a large enough effect in the repeat runs; inconclusive = weak or mixed curves; inactive = no such curve, though single readings can be large; an effect the other way counts as inactive or inconclusive.

Key:
[1] = qHTS assay to identify small molecule agonists of the TGF-beta/Smad signaling pathway (AID 1346859; active = well fitted activation curve with a large enough effect in the signal ratio in the repeat runs, not every such curve was filed as active; the % refers to the signal ratio; note: series mostly up to about 77 µM)
Outline: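 Stable Smad binding element-beta-lactamase HEK 293T cells; 5 hr compound exposure at 37 C under 5% CO2; 2 hr room-temperature substrate step; fluorescence excited at 405 nm, collected at 460 nm and 530 nm.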

[2] = biological target: Thyrotropin-releasing hormone receptor (Homo sapiens) (UniProt P34981); assay: qHTS assay to identify small molecule antagonists of the thyrotropin-releasing hormone receptor (TRHR) signaling pathway (AID 1346877; active = well fitted inhibition curve with a large enough effect in the repeat runs, not every such curve was filed as active; note: series mostly up to about 51 µM)
Chain of Thyrotropin-releasing hormone receptor (Homo sapiens) (P34981 whole entry, looked up): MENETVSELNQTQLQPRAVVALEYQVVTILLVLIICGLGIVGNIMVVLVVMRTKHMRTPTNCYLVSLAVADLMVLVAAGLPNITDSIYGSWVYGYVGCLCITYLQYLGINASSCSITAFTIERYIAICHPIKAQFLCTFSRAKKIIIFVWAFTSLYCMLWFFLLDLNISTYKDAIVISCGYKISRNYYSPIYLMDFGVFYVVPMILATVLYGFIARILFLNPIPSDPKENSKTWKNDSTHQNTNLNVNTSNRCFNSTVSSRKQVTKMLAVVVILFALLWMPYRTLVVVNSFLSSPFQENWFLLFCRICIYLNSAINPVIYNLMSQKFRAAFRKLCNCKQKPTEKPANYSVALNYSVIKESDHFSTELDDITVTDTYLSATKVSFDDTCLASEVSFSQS
Outline: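 Screening used HEK293 cells engineered with TRHR, with a brief 5 min room-temperature compound exposure preceding addition of TRH to 1 nM. The read-out was kinetic calcium-dye fluorescence, concentration-response from 15 doses in triplicate.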

[3] = biological target: Thyrotropin-releasing hormone receptor (Homo sapiens) (UniProt P34981); assay: qHTS assay to identify small molecule agonists of the thyrotropin-releasing hormone receptor (TRHR) signaling pathway (AID 1346891; calls by dose curve;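 note: HEK293 cells expressing TRHR with calcium dye readout; series mostly up to about 58 µM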)
Outline: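 In 1536-format, 1500 TRHR-Hek293 cells per well grew 18 h, took up calcium dye for 2 h at 37 °C, received compound, and were read kinetically; 15-point titrations, triplicates.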

[4] = Human pregnane X receptor (PXR) small molecule agonists, qHTS cell viability counter screen (AID 1346977); note: nearly all actives have a fitted effect of over 50% in size
Outline: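 Readout is CellTiter-Fluor fluorescence from PXR-Luc HepG2 cells. Plated cells rested 5hr, then were treated with compounds for 24hr at 37C and 5% CO2, with reagent present during the last hour.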

[5] = Caspase-3/7 induction in HepG2 cells by small molecules, qHTS assay (AID 1346978); note: nearly all actives have a fitted effect of over 15% in size
Outline: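 Wild-type HepG2 cells, 2,000/well, settled 5 hr at 37 C and 5% CO2, then compound-treated for 17 hr; caspase-3/7 activity read by luminescent Caspase-Glo 3/7 after 30 min at room temperature.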

[6] = Caspase-3/7 induction in CHO-K1 cells by small molecules, qHTS cell viability counter screen (AID 1346979); note: nearly all actives have a fitted effect of over 35% in size
Outline: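 To flag cytotoxic compounds, treated CHO-K1 wild-type cells were given CellTiter-Fluor at 16hr and read fluorescently after 1hr at 37C; the caspase-3/7 luminescence was measured in these same wells.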

[7] = Caspase-3/7 induction in CHO-K1 cells by small molecules, qHTS assay (AID 1346980); note: nearly all actives have a fitted effect of over 15% in size
Outline: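 Wild-type CHO-K1 cells exposed to compounds for 17hr at 37 C, 5% CO2. Caspase-3/7 activity then measured by Caspase-Glo 3/7 luminescence after 30min at room temperature.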

[8] = Caspase-3/7 induction in HepG2 cells by small molecules, qHTS cell viability counter screen (AID 1346981); note: series mostly up to about 92 µM; nearly all actives have a fitted effect of over 30% in size
Outline: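 Multiplexed with the caspase-3/7 assay: HepG2 cells, 16 hr compound treatment, CellTiter-Fluor viability detection by fluorescence.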

[9] = biological target: Nuclear receptor subfamily 1 group I member 2 (Homo sapiens) (UniProt O75469); assay: Human pregnane X receptor (PXR) small molecule agonists, qHTS assay (AID 1346982); note: nearly all actives have a fitted effect of over 35% in size; note: potency is the fitted concentration of half-maximal effect
Chain of Nuclear receptor subfamily 1 group I member 2 (Homo sapiens) (O75469 whole entry, looked up): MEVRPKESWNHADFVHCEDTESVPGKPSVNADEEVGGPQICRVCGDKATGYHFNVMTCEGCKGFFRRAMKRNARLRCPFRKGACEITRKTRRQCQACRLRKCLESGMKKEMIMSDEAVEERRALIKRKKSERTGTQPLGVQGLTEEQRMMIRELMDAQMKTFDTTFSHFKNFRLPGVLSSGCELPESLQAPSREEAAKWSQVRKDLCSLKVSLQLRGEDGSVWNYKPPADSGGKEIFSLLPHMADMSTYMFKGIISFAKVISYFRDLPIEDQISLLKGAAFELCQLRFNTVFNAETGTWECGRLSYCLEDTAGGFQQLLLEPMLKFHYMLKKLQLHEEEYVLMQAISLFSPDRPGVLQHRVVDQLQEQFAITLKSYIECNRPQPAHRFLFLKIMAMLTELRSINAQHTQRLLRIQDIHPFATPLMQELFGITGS
Outline: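 We seeded PXR-Luc HepG2 cells in assay medium containing 5% charcoal-stripped FBS, added compounds 5 hr later, incubated 24 hr, and read luminescence with ONE-Glo reagent.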

[10] = biological target: Cytochrome P450 2D6 (Homo sapiens) (UniProt P10635); assay: Cytochrome P450 Family 2 Subfamily D Member 6 (CYP2D6) small molecule antagonists: luciferase reporter qHTS assay (AID 1671196); note: nearly all actives have a fitted effect of over 50% in size; note: potency is the fitted concentration of half-maximal effect
Chain of Cytochrome P450 2D6 (Homo sapiens) (P10635 whole entry, looked up): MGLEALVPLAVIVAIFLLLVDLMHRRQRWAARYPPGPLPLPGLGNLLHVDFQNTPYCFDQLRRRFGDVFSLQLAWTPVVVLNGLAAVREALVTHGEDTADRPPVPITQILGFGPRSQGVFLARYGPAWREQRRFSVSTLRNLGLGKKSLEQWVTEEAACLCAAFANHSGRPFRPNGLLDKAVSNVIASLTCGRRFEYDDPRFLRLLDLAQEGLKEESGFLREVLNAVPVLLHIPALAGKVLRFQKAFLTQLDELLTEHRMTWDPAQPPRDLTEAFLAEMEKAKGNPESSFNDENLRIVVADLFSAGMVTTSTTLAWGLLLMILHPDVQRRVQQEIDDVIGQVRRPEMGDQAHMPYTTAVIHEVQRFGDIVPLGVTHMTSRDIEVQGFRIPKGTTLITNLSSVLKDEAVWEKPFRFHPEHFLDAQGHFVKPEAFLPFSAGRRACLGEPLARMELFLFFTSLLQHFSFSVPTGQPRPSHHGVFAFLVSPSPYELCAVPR
Outline: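 Luminescence (RLU), read 20 min after detection reagent, indicated CYP2D6 conversion of proluciferin to luciferin during a 1 h NADPH-dependent reaction at room temperature.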

[11] = biological target: Cytochrome P450 2C19 (Homo sapiens) (UniProt P33261); assay: Cytochrome P450 Family 2 Subfamily C Member 19 (CYP2C19) small molecule antagonists: luciferase reporter qHTS assay (AID 1671197); note: nearly all actives have a fitted effect of over 65% in size; note: potency is the fitted concentration of half-maximal effect
Chain of Cytochrome P450 2C19 (Homo sapiens) (P33261 whole entry, looked up): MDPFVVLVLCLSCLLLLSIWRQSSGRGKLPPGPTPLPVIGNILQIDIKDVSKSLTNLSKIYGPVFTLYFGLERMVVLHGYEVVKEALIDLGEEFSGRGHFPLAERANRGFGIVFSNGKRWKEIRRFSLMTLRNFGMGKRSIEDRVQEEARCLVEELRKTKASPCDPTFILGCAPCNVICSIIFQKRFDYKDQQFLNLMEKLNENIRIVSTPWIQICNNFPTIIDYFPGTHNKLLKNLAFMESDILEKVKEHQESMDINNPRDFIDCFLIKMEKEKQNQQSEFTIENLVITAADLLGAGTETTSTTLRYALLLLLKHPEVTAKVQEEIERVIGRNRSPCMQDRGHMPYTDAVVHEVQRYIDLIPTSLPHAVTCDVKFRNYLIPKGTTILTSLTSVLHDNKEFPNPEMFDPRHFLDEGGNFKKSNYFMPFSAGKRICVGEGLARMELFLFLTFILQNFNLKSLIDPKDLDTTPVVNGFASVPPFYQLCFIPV
Outline: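 Relative luminescence units recorded 20 min after the detection reagent stopped a 1 h, 37C CYP2C19 reaction on proluciferin substrate, which was started by NADPH regeneration following 10 min room-temperature compound preincubation; ketoconazole positive control.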

[12] = biological target: Cytochrome P450 2C9 (Homo sapiens) (UniProt P11712); assay: Cytochrome P450 Family 2 Subfamily C Member 9 (CYP2C9) small molecule antagonists: luciferase reporter qHTS assay (AID 1671198); note: nearly all actives have a fitted effect of over 50% in size; note: potency is the fitted concentration of half-maximal effect
Chain of Cytochrome P450 2C9 (Homo sapiens) (P11712 whole entry, looked up): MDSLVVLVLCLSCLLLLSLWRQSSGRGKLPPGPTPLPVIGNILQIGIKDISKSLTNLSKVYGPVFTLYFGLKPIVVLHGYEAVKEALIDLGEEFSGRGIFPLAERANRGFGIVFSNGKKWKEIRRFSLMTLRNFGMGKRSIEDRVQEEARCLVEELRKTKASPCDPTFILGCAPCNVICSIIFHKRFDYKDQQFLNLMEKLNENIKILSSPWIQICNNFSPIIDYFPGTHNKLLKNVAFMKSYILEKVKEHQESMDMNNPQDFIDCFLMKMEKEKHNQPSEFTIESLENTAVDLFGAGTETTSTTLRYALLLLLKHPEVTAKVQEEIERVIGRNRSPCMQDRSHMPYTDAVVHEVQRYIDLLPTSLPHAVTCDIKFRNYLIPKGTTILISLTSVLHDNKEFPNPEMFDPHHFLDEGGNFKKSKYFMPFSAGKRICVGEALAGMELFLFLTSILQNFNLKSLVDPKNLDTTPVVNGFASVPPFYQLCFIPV
Outline: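 P450-Glo proluciferin substrate with CYP2C9 enzyme; 10 min RT preincubation, then NADPH regeneration 1 h at 37C; luciferin detection reagent 20 min RT, luminescence in relative luminescence units.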

[13] = biological target: Cytochrome P450 1A2 (Homo sapiens) (UniProt P05177); assay: Cytochrome P450 Family 1 Subfamily A Member 2 (CYP1A2) small molecule antagonists: luciferase reporter qHTS assay (AID 1671199); note: nearly all actives have a fitted effect of over 50% in size; note: potency is the fitted concentration of half-maximal effect
Chain of Cytochrome P450 1A2 (Homo sapiens) (P05177 whole entry, looked up): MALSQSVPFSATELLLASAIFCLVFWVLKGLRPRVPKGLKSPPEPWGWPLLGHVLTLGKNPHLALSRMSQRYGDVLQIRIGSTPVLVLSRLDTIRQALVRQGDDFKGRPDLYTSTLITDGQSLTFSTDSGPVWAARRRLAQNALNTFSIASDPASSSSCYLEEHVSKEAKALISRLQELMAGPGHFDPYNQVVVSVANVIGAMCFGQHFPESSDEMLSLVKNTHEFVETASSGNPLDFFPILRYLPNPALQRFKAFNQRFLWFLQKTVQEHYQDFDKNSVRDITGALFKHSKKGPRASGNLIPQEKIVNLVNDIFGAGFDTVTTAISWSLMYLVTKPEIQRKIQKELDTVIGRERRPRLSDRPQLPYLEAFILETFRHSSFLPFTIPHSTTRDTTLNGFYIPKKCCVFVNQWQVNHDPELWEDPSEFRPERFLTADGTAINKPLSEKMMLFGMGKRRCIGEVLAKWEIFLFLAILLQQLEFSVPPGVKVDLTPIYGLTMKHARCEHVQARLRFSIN
Outline: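 CYP1A2 turnover of a luminogenic substrate was quantified after 1 h with NADPH regeneration at room temperature. Furafylline served as positive control.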

[14] = biological target: Voltage-gated inwardly rectifying potassium channel KCNH2 (Homo sapiens) (UniProt Q12809); assay: Human Ether-a-go-go-Related Gene (hERG) channel small molecule antagonists: fluorescence cell-based qHTS assay (AID 1671200)
Chain of Voltage-gated inwardly rectifying potassium channel KCNH2 (Homo sapiens) (Q12809 whole entry, looked up): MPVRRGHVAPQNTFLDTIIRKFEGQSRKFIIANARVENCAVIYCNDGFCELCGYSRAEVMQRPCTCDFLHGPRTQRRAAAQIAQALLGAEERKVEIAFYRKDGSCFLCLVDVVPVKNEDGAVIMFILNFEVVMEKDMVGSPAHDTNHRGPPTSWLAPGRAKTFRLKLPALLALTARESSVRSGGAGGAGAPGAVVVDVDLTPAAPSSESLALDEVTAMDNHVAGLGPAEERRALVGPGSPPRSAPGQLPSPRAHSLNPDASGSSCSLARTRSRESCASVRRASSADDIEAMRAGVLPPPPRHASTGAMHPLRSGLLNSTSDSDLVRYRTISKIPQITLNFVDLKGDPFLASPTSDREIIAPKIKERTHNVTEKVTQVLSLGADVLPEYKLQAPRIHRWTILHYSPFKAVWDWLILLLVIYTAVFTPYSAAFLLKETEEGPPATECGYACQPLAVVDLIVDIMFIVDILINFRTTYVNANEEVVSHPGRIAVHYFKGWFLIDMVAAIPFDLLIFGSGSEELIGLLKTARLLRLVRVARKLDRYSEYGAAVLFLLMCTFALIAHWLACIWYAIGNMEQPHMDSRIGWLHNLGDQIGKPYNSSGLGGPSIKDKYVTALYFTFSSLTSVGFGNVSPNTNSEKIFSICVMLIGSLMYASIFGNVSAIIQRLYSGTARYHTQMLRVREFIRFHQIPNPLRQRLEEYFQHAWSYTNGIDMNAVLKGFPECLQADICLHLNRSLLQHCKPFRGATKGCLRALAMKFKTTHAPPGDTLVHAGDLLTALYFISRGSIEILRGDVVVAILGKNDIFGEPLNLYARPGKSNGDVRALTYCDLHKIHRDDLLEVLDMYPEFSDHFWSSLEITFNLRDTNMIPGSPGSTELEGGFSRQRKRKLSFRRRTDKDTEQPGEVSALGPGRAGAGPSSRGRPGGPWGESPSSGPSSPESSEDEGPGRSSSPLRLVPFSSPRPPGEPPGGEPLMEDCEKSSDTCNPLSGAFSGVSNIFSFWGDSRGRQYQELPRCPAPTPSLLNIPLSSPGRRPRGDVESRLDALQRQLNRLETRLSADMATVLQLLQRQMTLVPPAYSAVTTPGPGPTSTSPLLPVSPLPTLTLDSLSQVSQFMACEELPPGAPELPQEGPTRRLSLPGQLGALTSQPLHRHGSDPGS
Outline: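 Measured: Tl+ flux via fluorescence (480/540 nm) in hERG-expressing U2OS cells after 1 h dye loading at room temperature.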

[15] = biological target: Cytochrome P450 3A4 (Homo sapiens) (UniProt P08684); assay: Cytochrome P450 Family 3 Subfamily A Member 4 (CYP3A4) small molecule antagonists: luciferase reporter qHTS assay (AID 1671201); note: nearly all actives have a fitted effect of over 50% in size; note: potency is the fitted concentration of half-maximal effect
Chain of Cytochrome P450 3A4 (Homo sapiens) (P08684 whole entry, looked up): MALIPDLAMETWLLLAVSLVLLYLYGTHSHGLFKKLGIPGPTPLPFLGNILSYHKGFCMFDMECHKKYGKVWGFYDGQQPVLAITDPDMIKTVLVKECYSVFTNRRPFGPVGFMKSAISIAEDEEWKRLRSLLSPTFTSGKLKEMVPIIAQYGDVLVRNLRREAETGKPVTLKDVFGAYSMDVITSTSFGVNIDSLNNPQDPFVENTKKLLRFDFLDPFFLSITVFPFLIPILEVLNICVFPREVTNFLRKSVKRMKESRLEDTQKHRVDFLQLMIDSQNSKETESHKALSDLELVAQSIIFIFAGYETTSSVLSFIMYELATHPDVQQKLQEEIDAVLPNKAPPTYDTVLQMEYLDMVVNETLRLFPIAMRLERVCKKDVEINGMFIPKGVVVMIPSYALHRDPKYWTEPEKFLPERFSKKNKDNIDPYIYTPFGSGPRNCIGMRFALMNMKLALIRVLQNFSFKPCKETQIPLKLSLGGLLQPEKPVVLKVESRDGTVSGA
Outline: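 Setup: enzyme-substrate mix, compound pin transfer, 10 min RT. Reaction: NADPH regeneration solution, 1 h RT. Readout: detection reagent stops turnover, luminescence measured after 20 min, expressed in relative luminescence units.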

[16] = biological target: Nuclear receptor subfamily 1 group I member 2 (Rattus norvegicus) (UniProt Q9R1A7); assay: Rat pregnane X receptor (rPXR) activation by small molecules, qHTS assay (AID 1346983); conditions: rPXR luciferase reporter cells, One-Glo luminescence, 24 h; hits give high values; note: nearly all actives have a fitted effect of over 20% in size
Chain of Nuclear receptor subfamily 1 group I member 2 (Rattus norvegicus) (Q9R1A7 whole entry, looked up): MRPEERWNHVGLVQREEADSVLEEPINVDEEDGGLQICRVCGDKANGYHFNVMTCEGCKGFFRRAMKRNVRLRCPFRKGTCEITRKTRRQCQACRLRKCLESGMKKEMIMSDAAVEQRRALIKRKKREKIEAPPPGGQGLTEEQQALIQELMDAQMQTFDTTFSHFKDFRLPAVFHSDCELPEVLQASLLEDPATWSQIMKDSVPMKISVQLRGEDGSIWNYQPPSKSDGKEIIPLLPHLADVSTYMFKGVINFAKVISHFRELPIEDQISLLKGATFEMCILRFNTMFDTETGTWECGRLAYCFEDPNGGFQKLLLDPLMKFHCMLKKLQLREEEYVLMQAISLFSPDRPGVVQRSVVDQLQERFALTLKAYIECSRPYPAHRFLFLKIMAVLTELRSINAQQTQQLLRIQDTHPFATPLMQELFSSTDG
Outline: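 Cell-based rPXR activation assay: rPXR cells, 2,000 per well, rested 5hr at 37 C, then exposed to compounds in DMSO for 24 hr at 37 C. Luciferase activity read by One-Glo luminescence after 30 min at room temperature.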

[17] = biological target: Nuclear receptor subfamily 1 group I member 2 (Homo sapiens) (UniProt O75469); assay: CYP3A4 induction through human pregnane X receptor (PXR) by small molecules, qHTS assay (AID 1346984); note: nearly all actives have a fitted effect of over 40% in size
Outline: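 qHTS, concentration-response format: HepG2 DPX-2 line, PXR/CYP3A4-luc. Exposure 24 h, 37C. Substrate Luciferin-IPA 3uM final, 3 h. Detection One-Glo, 30 min RT.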

[18] = biological target: Nuclear receptor subfamily 1 group I member 2 (Homo sapiens) (UniProt O75469); assay: Human pregnane X receptor (PXR) activation by small molecules, qHTS assay (AID 1346985); note: nearly all actives have a fitted effect of over 40% in size
Outline: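 DPX-2 cells (HepG2 co-transfected with a PXR response element and a CYP3A4-promoter luciferase construct) were seeded at 2,000 per well, rested 5 hr at 37C, then exposed to DMSO-dissolved compounds for 24 hr. Activation was read as luciferase luminescence.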

| Compound | outcome [1] | outcome [2] | outcome [3] | outcome [4] | outcome [5] | Potency [6] | outcome [7] | outcome [8] | Potency [9] | Potency [10] | Potency [11] | Potency [12] | Potency [13] | Potency [14] | Potency [15] | max activation [16] | Potency [17] | Potency [18] |
| --- | --- | --- | --- | --- | --- | --- | --- | --- | --- | --- | --- | --- | --- | --- | --- | --- | --- | --- |
| O=C[O][Al]([O]C=O)[O]C=O | inactive | inactive | inactive | inactive | inactive | inactive | inactive | inactive | inactive | inactive | inactive | inactive | inactive | inactive | inactive |  |  |  |
| CC(C)[C@H]1CC[C@H](C)C[C@@H]1O | inactive | inactive | inactive | inactive | inactive | inactive | inactive | inactive | 55.4 µM (active) | inactive | inactive | inactive | inactive | inactive | inactive |  |  |  |
| CC12CCC(C1)C(C)(C)C2O (stereo not drawn) | inactive | inactive | inactive | inactive | inactive | inactive | inactive | inactive | inactive | inactive | inactive | inactive | inactive | inactive | inactive |  |  |  |
| O=C1NC(c2ccccc2)(c2ccccc2)C(=O)N1COP(=O)(O)O | inactive | inactive | inactive | inactive | inactive | inactive | inactive | inactive | inactive | inactive | inactive | inactive | inactive | inactive | inactive |  |  |  |
| CN(C)CCOC(=O)C(c1ccccc1)C1(O)CCCC1 (stereo not drawn) | inactive | inactive | inactive | inactive | inactive | inactive | inactive | inactive | inactive |  |  | inactive | inactive | inactive | inactive | 3.01% | inactive | inactive |
| CC(=O)OCC(=O)Nc1cc(C#N)cc(NC(=O)COC(C)=O)c1Cl | inactive | inactive | inactive | inactive | inactive | inactive | inactive | inactive | inactive | inactive |  | inactive | inactive | inactive | inactive |  |  |  |
| Cc1ccccc1C(N)=O | inactive | inactive | inactive | inactive | inactive | inactive | inactive | inactive | inactive | 56.3 µM (active) |  | inactive |  | inactive | inactive |  |  |  |
| CCC(C)C(C)=O (stereo not drawn) | inactive | inactive | inactive | inactive | inactive | inactive | inactive | inactive | inactive | 34.8 µM (active) |  | inactive |  | inactive | inactive |  |  |  |
| C=CCSSCCC | inactive | inactive | inactive | inactive | inactive | inactive | inactive | inactive | inactive | 56.2 µM (active) |  | inactive | inactive | inactive | inactive |  |  |  |
| CC(CO)(CO)CO | inactive | inactive | inactive | inactive | inactive | inactive | inactive | inactive | inactive | 28.6 µM (active) |  | inactive |  | inactive | inactive |  |  |  |
| CN1CCOC(c2ccccc2)c2ccccc2C1 (stereo not drawn) | inactive | inactive | inactive | inactive | inactive | inactive | inactive | inactive |  |  |  |  |  | inactive |  | -1.81% |  |  |
| CCC/C=C(\C=O)CC | inactive | inactive | inactive | inactive | inactive | inactive | inactive | inactive |  | inactive | 39.9 µM (active) | 63.3 µM (active) |  | inactive | 39.9 µM (active) |  |  |  |
| CC(S)C(C)S (stereo not drawn) | inactive | inactive | inactive | inactive | inactive | inactive | inactive | inactive | inactive | inactive |  | inactive |  | inactive | inactive |  |  |  |
| CCOc1cccc(N)c1 | inactive | inactive | inactive | inactive | inactive | inactive | inactive | inactive | inactive |  | 6.3 µM (active) | 7.93 µM (active) | 35.4 µM (active) | inactive | 2.23 µM (active) |  |  |  |
| CSc1cnccn1 | inactive | inactive | inactive | inactive | inactive | inactive | inactive | inactive | inactive | inactive |  | inactive | inactive | inactive | inactive |  |  |  |
| C[C@@H](O)C(=O)O | inactive | inactive | inactive | inactive | inactive | inactive | inactive | inactive | inactive | inactive |  | inactive | inactive | inactive | inactive |  |  |  |
| CC(=O)CC(=O)Nc1ccc(C)cc1C | inactive | inactive | inactive | inactive | inactive | inactive | inactive | inactive | inactive | inactive |  | 31.7 µM (active) | 15.9 µM (active) | inactive |  |  |  |  |
| Cc1cc(C)c(C(=O)O)c(C)c1 | inactive | inactive | inactive | inactive | inactive | inactive | inactive | inactive | inactive |  | inactive | inactive | 39.9 µM (active) | inactive | inactive |  |  |  |
